Screening results: PubChem BioAssay, National Center for Advancing Translational Sciences (NCATS)
Only some compounds are listed: those with a hit (about 2.5% of all), similar ones and a draw of the others.
p53ts 39C kill: kills p53ts cells at the nonpermissive temperature; H1299-p53A138V viability at 39C, ATP luminescence, 24 h; Potency, µM (series often up to 46.1 µM), most hits filed as cytotoxic; hit rate 1.5% among 130,000; AID 902; also: nearly all actives have a fitted effect of over 55% in size
p53ts 32C kill: kills p53ts cells at the permissive temperature; Potency, µM (top dose mostly 46.1 µM), actives largely listed as cytotoxic; hit rate 0.93% among 130,000; H1299-p53A138V at 32C, ATP luminescence viability, 24 h; also: nearly all actives have a fitted effect of over 55% in size
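ATP-content luminescence (ATPlite) read-out after 24 h compound exposure at 32C in H1299-p53A138V cells (600/well). Tested up to 46 uM. Normalized to DMSO (0%) and 100 uM tamoxifen (100% killing); Hill-fit AC50.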
Luciferase inh: blocks Photinus pyralis firefly luciferase activity; Potency, µM (highest dose often 57.1 µM), most hits filed as inhibitors; AID 411; purified firefly luciferase, luminescence, 8 min; P08659; hit rate 2.2% among 72,000; also: nearly all actives have a fitted effect of over 40% in size
Target sequence (P08659 whole entry, looked up): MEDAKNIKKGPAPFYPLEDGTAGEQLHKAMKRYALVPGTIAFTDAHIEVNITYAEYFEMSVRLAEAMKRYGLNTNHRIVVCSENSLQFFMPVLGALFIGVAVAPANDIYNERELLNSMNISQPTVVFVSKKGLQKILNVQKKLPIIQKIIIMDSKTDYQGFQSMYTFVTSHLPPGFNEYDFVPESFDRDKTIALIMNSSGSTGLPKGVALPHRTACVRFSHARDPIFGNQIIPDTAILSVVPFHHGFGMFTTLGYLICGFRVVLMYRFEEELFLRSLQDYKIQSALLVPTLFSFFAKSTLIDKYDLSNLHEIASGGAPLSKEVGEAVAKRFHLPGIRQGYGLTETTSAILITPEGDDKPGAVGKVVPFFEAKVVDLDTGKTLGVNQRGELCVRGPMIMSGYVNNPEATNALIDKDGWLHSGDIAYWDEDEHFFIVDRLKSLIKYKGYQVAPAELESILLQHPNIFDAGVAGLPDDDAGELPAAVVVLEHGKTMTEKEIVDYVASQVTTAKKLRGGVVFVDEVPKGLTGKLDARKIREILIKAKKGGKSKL
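Here, luciferase activity is measured as luminescence following an 8 min room-temperature reaction at 10 uM ATP, pH 7.2. Every library sample is titrated.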
Numbers stand for hits; i = inactive; ? = inconclusive; nt = no result shown; ! = not active in a repeat; [ ] = remark or other dose. Calls follow the shape of the dose curve; as a rule, active = well fitted curve in the direction sought with a large enough effect; inconclusive = small, poorly fitted or top-dose-only effect, or another doubt; inactive = no such curve, though single readings can be large; an effect the other way counts as inactive or inconclusive.

SMILES | p53ts 39C kill | p53ts 32C kill | Luciferase inh
COc1ccccc1CCn1c(=O)c(-c2cccs2)nc2cncnc21 | i | i | i[11.4 µM]
Cc1cc(C)nc(NC(=O)c2cc3ccccc3o2)n1 | i | i | nt
CCOc1ccc(NC(=O)CN(C)S(=O)(=O)c2ccc3c(c2)c(=O)n(C)c(=O)n3C)cc1 | i | i | nt
CCN(CC)S(=O)(=O)c1cc(C(=O)Nc2ccc(Cl)cn2)ccc1C | ? | ? | 7.9µM
CN(C)C(=O)COc1ccc2ccc(=O)oc2c1 | ? | i | i
CN(C(=O)CSc1nc2ccc(NC(=O)COc3ccccc3Cl)cc2s1)c1ccccc1 | i | i | nt
CCOc1ccc(N2Cc3ccccc3C2)cc1 | ? | 12.6µM | 10µM
CNc1ccccc1-c1nc2ccccc2n(C)c1=O | nt | nt | i
COc1ccc2c(c1)CCc1sc(NC(=O)c3ccc(Br)cc3)nc1-2 | i | i | nt
O=C(O[C@@H]1Cc2c(O)cc(O)cc2OC1c1ccc(O)c(O)c1)c1cc(O)c(O)c(O)c1 (stereo partly drawn) | i | i | nt
O=C1c2oc3ccccc3c(=O)c2C(c2cccnc2)N1Cc1ccco1 (stereo not drawn) | i | i | 3.16µM
O=c1ccn(Cc2ccccc2)c(=O)n1Cc1ccccc1 | i | i | i
CC1(C)CCC2(C(=O)O)CC[C@]3(C)C(=CCC4[C@]5(C)CCC(O)C(C)(C)C5C(O)C[C@]43C)C2C1 (stereo partly drawn) | i | i | nt
O=C(N/N=C1/C[C@@H](O)[C@@H](O)[C@@H]2[C@@H]3C(=O)N(C[C@@H]4CCCO4)C(=O)[C@H]3CC[C@@H]12)OCc1ccccc1 | i[9.22 µM] | i[9.22 µM] | i[11.4 µM]
COCc1nnc(NC(=O)c2cccs2)s1 | i | i | i
Cn1c(Cl)nc2ccccc21 | i | i | i
COc1ccccc1C(=O)Nc1ccc2c(c1)nc1n2CCSC1 | 3.2µM | 4µM | 5µM
CCOC(=O)CSc1nc(-c2ccncc2)ccc1C#N | nt | nt | 7.9µM
Clc1cc(Cl)c(OCc2nc(-c3ccccn3)no2)cc1Cl | ? | ? | 12.6µM
CSc1n[nH]c(NCc2ccc(C)cc2)n1 | 14µM | 11µM | nt
Cc1cc(C)c2sc(NC(=O)c3ccc(S(=O)(=O)N4CCOCC4)cc3)nc2c1 | i | i | nt
CCc1nnc(NC(=O)c2cccc(OC)c2)s1 | ? | 12.6µM | i
O=C(CSc1nc(-c2cccs2)cc(C(F)(F)F)n1)Nc1ccccc1Cl | i | i | nt
CCc1cccc(NC(=O)c2oc3ccc4c(c3c2C)C(=O)CC(C)(C)O4)c1 | 6.3µM | ? | nt
O=C(OCC(=O)c1ccco1)c1ccc2ncsc2c1 | i | i | i
SMILES | p53ts 39C kill | p53ts 32C kill | Luciferase inh
COc1ccc(OC)c(NC(=O)c2ccc(-c3nc(CSc4ccccc4)c(C)o3)cc2)c1 | i | i | nt
CCC1(C)Cc2nc3sc(C(=O)O)c(N)c3cc2CO1 (stereo not drawn) | i | i | i
COc1ccc(CNS(=O)(=O)c2cc(C(=O)Nc3cc(Cl)cc(Cl)c3)ccc2F)cc1 | ? | i | nt
O=C(Nc1ccccc1)N1CCC(c2ccccc2)C1 (stereo not drawn) | ? | ? | 16µM
CC1CC(C)CN(c2ncnc3c2cnn3-c2ccc(Cl)cc2)C1 (stereo not drawn) | i | i | nt
CCN(CCCNC(=O)c1cc2c(=O)[nH]c3ccc(C)cc3c2s1)Cc1ccccc1 | 13µM | 13µM | nt
C[C@@H]1C[C@@]2(C)Oc3ccccc3[C@H]3OC[C@]1(COC(=O)Nc1ccccc1)[C@@H](C)[C@@H]32 | nt | nt | i[11.4 µM]
COc1ccc(C(=O)COC(=O)c2ccco2)cc1 | i | i | 6.3µM
O=S(=O)(NCCO)c1cccc2cccnc12 | i | i | i
CC(=O)Nc1ccc(N/C=C/C(=O)c2ccc(C)o2)cc1 | i | i | 16µM
COc1ccc(-c2nc3cnc(N(C)C)nc3n(CCc3ccccc3)c2=O)cc1 | i | i | i[11.4 µM]
COCC#Cc1ccc(C2C(C)CCC3C(=O)N4C(CCC(C)C4c4ccc(C#CCOC)cc4)C(=O)N32)cc1 (stereo not drawn) | i[9.22 µM] | i[9.22 µM] | nt
Cc1cc(-c2ccc(N3C(=O)CCC3=O)c(C)c2)ccc1N1C(=O)CCC1=O | i | ? | 16µM
COc1cccc(CNC(=O)c2cc(S(=O)(=O)N3CCCCCC3)cn2C)c1 | i | i | nt
COc1ccc(-c2nc3cnc(N4CCOCC4)nc3n(Cc3cccs3)c2=O)cc1 | i | i | i[11.4 µM]
CCOC(=O)c1sc2nc3c(cc2c1N)COC(C)(C)C3 | i | i | 20µM
CSc1ccc2c(c1)[C@H](N1CCN(C)CC1)Cc1ccccc1S2 | 31.6µM | 25.1µM! | i
C=CCc1ccccc1OCCSc1nc(-c2ccc(C(C)(C)C)cc2)nc2cc(=O)[nH]n12 | 10µM | ? | nt
C[C@H]1C[C@@H]2[C@H]3CCC4=CC(=O)C=C[C@@]4(C)[C@]3(Cl)[C@@H](Cl)C[C@]2(C)[C@]1(O)C(=O)COP(=O)(O)O | nt | nt | i[11.4 µM]
c1cnc(N2CCN(c3ncnc4c3oc3ccccc34)CC2)nc1 | i | i | i
Cc1nc2cnc(N(C)C)nc2n(CCC#N)c1=O | i | i | i[11.4 µM]
COc1ccc(/C=N/NC(=O)c2cc(-c3ccc(Cl)cc3)n[nH]2)cc1OC | i | i | nt
COc1ccc(NC(=O)c2ccc(S(=O)(=O)N(C)C)cc2)cc1OC | i | i | i
Cc1ccc(-n2ncc3c(N4CCN(C)CC4)ncnc32)cc1Cl | ? | i | nt
CCn1c(=O)c2sccc2n2c(CCC(=O)Nc3ccc(F)cc3)nnc12 | i | i | nt
SMILES | p53ts 39C kill | p53ts 32C kill | Luciferase inh
COc1ccc(CCN(C)CCCOc2ccc(S(=O)(=O)c3[nH]c4ccccc4c3C(C)C)cc2)cc1OC | 13µM | 25µM | i
N#CCCCSc1nnnn1-c1cccc(Cl)c1 | i | i | i
CN1CCc2c(cc(O)c(O)c2Cl)[C@H](c2cccc(Cl)c2)C1 | i | i | i
CC(C)CO/N=C1/C[C@@H](O)[C@@H](O)[C@@H]2[C@@H]3C(=O)N(Cc4ccc5c(c4)OCO5)C(=O)[C@H]3CC[C@H]12 | i[9.22 µM] | i[9.22 µM] | i[11.4 µM]
COc1cc(NC(=O)CSc2nccn2C)cc(OC)c1OC | i | i | nt
COc1cc(CNc2nc3ccccc3[nH]2)cc(OC)c1OC | i | i | i
CC(CN(C)C)NC(=O)c1ccc(-n2c(=O)c(=O)[nH]c3ccccc32)cc1 (stereo not drawn) | i | i | nt
O=C(Nc1ccc(Cl)cc1)Nc1ccccc1C(=O)NCc1ccco1 | i | i | 7.94µM
CCCCn1cc(S(=O)(=O)c2cccc(C)c2)c(=O)c2cc(F)c(N3CCOCC3)cc21 | nt | i | nt
O=C(Nc1ccccc1)c1ccc(Cc2nc3ccccc3[nH]2)cc1 | i | i | nt
Cc1ccc(S(=O)(=O)NC(CC(=O)O)c2ccccc2)cc1 (stereo not drawn) | i | i | i
ClC(=Nc1cccc2ccccc12)N(c1ccccc1)c1ccccc1 | i[9.22 µM] | i[9.22 µM] | i[11.4 µM]
COc1cc(NC(=O)c2cc3ccccn3n2)cc(OC)c1OC | i | i | nt
CCOC(=O)c1[nH]c2ccc(OC)cc2c1NC(=S)N1CCN(c2cccc(C)c2C)CC1 | ? | 11.2µM | nt
Cc1ccc(NC(=O)c2cc3ccccn3n2)cc1F | ? | 13µM | nt
CC(C)CNC(=O)NC1C(NC(=O)NCC(C)C)N(C)C(=O)N1C (stereo not drawn) | 6.31µM | 5.01µM | 5.01µM
CCOc1ccc(CNC(=O)CCCn2c(=O)c3cccn3c3cccnc32)cc1 | i | i | nt
CC(C)(C)NC(=O)c1ccccc1-c1nc(-c2ccccc2Cl)no1 | i | i | 20µM
CCOc1ccc2c(ccc(/C=C\c3cc(C)c4cccnc4c3O)[n+]2C)c1 | i[9.22 µM] | i[9.22 µM] | i[11.4 µM]
Cc1nc2cnc(N3CCOCC3)nc2n(CCc2ccccc2)c1=O | i | i | i[11.4 µM]
CC(=O)Nc1ccc(SCC(=O)c2cc(C)n(Cc3cccs3)c2C)cc1 | 2.51µM | 2.51µM | i
Cc1ccccc1NC(=O)c1sc2nc3n(c(=O)c2c1C)N=C(c1ccccc1)CS3 | i | i | nt
C[C@@H](C(=O)O)c1ccc(C[C@@H]2CCCC2=O)cc1 | i | i | i
